Hit rate of the full screen: of about 48,000 compounds, about 13,000 (27%) showed an effect of 50% or more. The list shows a part of the results.

The assay has as its system Wolbachia pipientis. As to the kind of experiment: Anti-Wolbachia Cell-Based Screen. Also noted: scale not given: in the data most compounds retested in dose-response had high values. Type of assay: functional. As to conditions: 5 µM.
As for `CCc1nnc2n1CCN(C(=O)c1cnn(C)c1C1CC1)C2`, the “Percent Effect” value was 0.7265%.

Turning to `Cc1ncsc1CN1Cc2cnn(C)c2C(COCC2CC2)C1.O=C(O)C(F)(F)F.O=C(O)C(F)(F)F` (centres undefined), the “Percent Effect” value is given as -6.117%.

On to `Cc1ccc(F)c2c1CCCN2Cc1cc(=O)n(C)c(=O)n1C`, for which the “Percent Effect” value was determined as 107.3%.

On to `COc1ccc(CN(C)C2CCN(S(C)(=O)=O)CC2)c2cccnc12`, for which the “Percent Effect” value was 1.454%.

As to `c1cnn(CC2CN(Cc3csc(C4CCCCC4)n3)CCO2)c1` (centres undefined), the “Percent Effect” value came to 111.5%.

For the molecule `CN1CC(Oc2ccc(Cl)cc2)=NC(SCC(=O)c2ccccc2)=N1`, the “Percent Effect” value is listed as 11.49%.

`O=C(N[C@@H]1CCN(C(=O)c2cc[nH]c2)C[C@H]1O)c1ccccn1`: the “Percent Effect” value is 16.73%.

In the case of `CC(=O)N1CCC2(CC1)CN(C(=O)c1cccc3[nH]ccc13)C2`, the “Percent Effect” value was 7.707%.

With `Cc1nc(C2CCCN(S(C)(=O)=O)C2)sc1Br` (centres undefined), the “Percent Effect” value was 114.6%.

`CCCN(CCC)S(=O)(=O)N(C)Cc1ccncc1`: the “Percent Effect” value is given as 3.881%.

In the case of `CCc1nnsc1C(=O)N1CCN(CC(O)C(C)(C)C)CC1` (centres undefined), the “Percent Effect” value is listed as 3.041%.

In the case of `O=C(c1ccc(-n2cccn2)nc1)N1CCC(Nc2cccnn2)CC1`, the “Percent Effect” value was -1.733%.

Turning to `Cc1c(C(=O)NC(C)CC(=O)c2cccs2)cnn1C` (centres undefined), the “Percent Effect” value was 85.26%.

Consider `CCc1ncnc2c1CCN(S(=O)(=O)CC)CC2`, for which the “Percent Effect” value is recorded as 104.4%.

Regarding `Cc1cc(C)n(CC2CCCN2CCS(=O)(=O)c2ccccc2)n1` (centres undefined), the “Percent Effect” value was -8.876%.

On to `Cn1cc(-c2ncc3c(c2C(=O)O)CCN(CC2CC2)C3)cn1.O=C(O)C(F)(F)F.O=C(O)C(F)(F)F`, for which the “Percent Effect” value was determined as 86.35%.

On to `CC(=O)N1CCN(Cc2ccc(F)c(C(F)(F)F)c2)CC(O)C1` (centres undefined), for which the “Percent Effect” value is listed as -17.39%.

Take `CN(Cc1ccco1)[C@@H]1CN(CC2CCOCC2)C[C@@H]2CCCO[C@@H]21.O=C(O)C(F)(F)F.O=C(O)C(F)(F)F`: the “Percent Effect” value is 2.943%.

On to `O=C(Cc1ccc2c(c1)OCCO2)NC1CCN(CC(F)F)CC1`, for which the “Percent Effect” value is reported as 2.104%.

As for `CS(=O)(=O)N1CCC(C(=O)NC(Cc2ccsc2)c2ccccn2)CC1` (centres undefined), the “Percent Effect” value is on record as -12.55%.

With `COc1ccc2c(=O)n(CC3CCNC3)ccc2c1OC` (centres undefined), the “Percent Effect” value is on record as 10.36%.

For `CN(C)Cc1ccccc1CN(C)C(=O)c1ccoc1`, the “Percent Effect” value is 83.07%.

For `CN(C(=O)C1CCCCC1)[C@@H]1CCC[C@@H](N2CCOCC2)[C@@H]1O`, the “Percent Effect” value is reported as 5.741%.

For `COc1ccc(C(=O)NCc2cc(N3CCOCC3)ncn2)o1`, the “Percent Effect” value is -2.324%.

As to `Cn1cnc(S(=O)(=O)N2C[C@H](OCC3CC3)[C@H]3OCCC[C@H]32)c1.O=C(O)C(F)(F)F`, the “Percent Effect” value was -7.803%.

With `C[C@@H]1CN(c2ccc(Cl)cn2)C[C@@]1(O)C1CC1`, the “Percent Effect” value worked out at 109.5%.

Turning to `Cc1ccc([C@]2(O)CC[C@H]3CN(Cc4cccc(Cl)c4Cl)C[C@H]32)nc1.O=C(O)CC(O)(CC(=O)O)C(=O)O`, the “Percent Effect” value was -1.737%.

Regarding `O=c1oc(-c2ccc(F)cc2)nn1CCc1ccncc1`, the “Percent Effect” value is -21.89%.

With `CCCS(=O)(=O)CCN1CCN(c2cc(F)ccc2F)CC1`, the “Percent Effect” value was -4.475%.

As for `Cc1nn(-c2ccccc2)c(C)c1CNC(=O)NC1CC1`, the “Percent Effect” value is 9.435%.

Turning to `NCC(=O)N1CCC2(CC1)CN(C(=O)Cc1ccc(Cl)cc1)CCO2`, the “Percent Effect” value amounted to 111%.

For `Cc1csc(C(C#N)C(=O)NCc2cccnc2)n1` (centres undefined), the “Percent Effect” value came out at -20.56%.

Consider `N#Cc1ccccc1OCCN1CCCCC1C(=O)N1CCOCC1` (centres undefined), for which the “Percent Effect” value was 9.052%.

As to `Cn1c2c(c(=O)n1C)CN(C(=O)c1ccncc1F)CCC2`, the “Percent Effect” value was found to be 104.3%.

In the case of `CCCn1[nH]cc/c1=N\C(=O)CN1CCc2c(nc(C3CC3)n2C)C1`, the “Percent Effect” value stood at 122.4%.

Regarding `Cc1nc(CN2CCc3ncnc(-c4cccnc4)c3CC2)cs1.O=C(O)C(F)(F)F.O=C(O)C(F)(F)F`, the “Percent Effect” value amounted to 101.9%.

As to `CCOCCN1CCN(CC(=O)N2CCCC2)CC1C` (centres undefined), the “Percent Effect” value is listed as -3.155%.

For `COc1cccc2c1OCC(CNC(=O)Cc1csc(C(C)=O)c1)C2` (centres undefined), the “Percent Effect” value is -8.032%.

Turning to `Cc1ncc(CN(C)CCO)c2cc(C(=O)c3ccc(Br)cc3)oc12.Cl`, the “Percent Effect” value worked out at 142.2%.

Consider `O=C(NCCNC(=O)C1CCN(c2ncccn2)CC1)c1ccoc1`, for which the “Percent Effect” value is reported as -1.676%.

As to `Cc1ccsc1C(=O)N1CCCN(Cc2cscn2)CC1`, the “Percent Effect” value came out at 92.98%.

In the case of `Cc1ccc(C(=O)NC2CCN(C(C)C)C2)c(=O)[nH]1` (centres undefined), the “Percent Effect” value is on record as 89.09%.

On to `O=C(NCCn1cccn1)Nc1cc(C(=O)N2CCOCC2)ccc1Cl`, for which the “Percent Effect” value is recorded as -1.545%.

As for `Cc1nc(CN2C[C@@H](CN3CCOCC3)[C@@H](CO)C2)c2ccccn12`, the “Percent Effect” value is 6.539%.

As for `CC(=O)c1cccc(OCCCC(=O)N(C)Cc2cscn2)c1`, the “Percent Effect” value turned out to be 4.484%.

`COc1ccccc1CNC(=O)C(C)N1CC(n2cc(C)cn2)C1` (centres undefined): the “Percent Effect” value is on record as -24.87%.

Regarding `CCOCc1nc2c(c(N(C)Cc3ccsc3)n1)CCNCC2`, the “Percent Effect” value was -15.95%.

Regarding `O=C(NC(Cc1ccsc1)c1nccs1)C1CC1` (centres undefined), the “Percent Effect” value worked out at 111.3%.

Consider `COc1ccc(CN2C[C@H](N3CCCC3=O)[C@@H]3OCCC[C@@H]32)cc1.O=C(O)C(F)(F)F`, for which the “Percent Effect” value is 8.325%.

On to `O=S(=O)(Cc1cccc2cccnc12)NC(CO)c1ccco1` (centres undefined), for which the “Percent Effect” value worked out at -8.128%.

For `CC1CCN(c2nccn3c(=O)[nH]nc23)CC1`, the “Percent Effect” value worked out at 109.7%.

As for `COc1cc(CNCCn2cc(C)cn2)c2c(c1)CC(C)O2` (centres undefined), the “Percent Effect” value is -8.791%.

`CN1CCN([C@@H]2CCN(C3CCOC3)[C@H]2Cc2cnn(C)c2)CC1.O=C(O)C(F)(F)F.O=C(O)C(F)(F)F.O=C(O)C(F)(F)F` (some centres undefined): the “Percent Effect” value was -5.901%.

Turning to `CCOc1cc(C(=O)N(C)C)ccc1NC(=O)c1ccsc1`, the “Percent Effect” value was -5.987%.

As to `CC(C)NC(=O)C[C@H]1[C@H]2CN(C(=O)Cc3ccccn3)C[C@@H]12.O=C(O)C(F)(F)F`, the “Percent Effect” value came to 0.3737%.

In the case of `Cc1ccc2nc(CSCC(=O)Nc3nnc(C(C)C)s3)cc(=O)n2c1`, the “Percent Effect” value is 91.49%.

Turning to `Cc1ccc(C(=O)N2CCCC(c3[nH]ncc3S(C)(=O)=O)C2)s1` (centres undefined), the “Percent Effect” value turned out to be 93.28%.

As to `COCCN1CCN(CCS(=O)(=O)c2cccc(OC)c2)CC1`, the “Percent Effect” value is on record as 2.005%.

Consider `CSCCCN1CCC[C@]2(C(=O)O)CN(c3cnccn3)CC[C@@H]12`, for which the “Percent Effect” value turned out to be -18.46%.

With `Cc1ncc(C)c(N2CCCC(CO)(Cc3cccc(Cl)c3)C2)n1` (centres undefined), the “Percent Effect” value is recorded as -4.145%.

`Cc1csc2c(C3CCCN(C(=O)CCn4ccnc4)C3)nc(C)n12` (centres undefined): the “Percent Effect” value was found to be 85.68%.

In the case of `CCn1cnnc1C1CCN(C(=O)c2cccc(C)c2C)CC1`, the “Percent Effect” value worked out at 94.12%.

With `O=C1CC(c2cccs2)Cc2[nH]c(=O)c(C(=O)NC3CCCC3)cc21` (centres undefined), the “Percent Effect” value was 7.726%.

On to `Cc1nc(CN2CCCC(C)(CO)C2)no1` (centres undefined), for which the “Percent Effect” value was found to be 110.1%.

As for `CC(C)c1nccn1C1CCCN(C(=O)c2ccc3c(c2)COC3)C1` (centres undefined), the “Percent Effect” value is reported as -6.912%.

On to `CC(C)C(CCO)NC(=O)Nc1cc(F)ccc1-n1cccn1` (centres undefined), for which the “Percent Effect” value was 1.933%.

`CN1CCC(Cc2nc(-c3cnccn3)n(C3CCS(=O)(=O)C3)n2)CC1` (centres undefined): the “Percent Effect” value is on record as -23.71%.

Turning to `C/C(=C\c1ccco1)CN(C)C(C)c1ccccn1` (centres undefined), the “Percent Effect” value is 4.306%.

Consider `Cc1nc(C)n(CC2CCCN(CCC(=O)N3CCCCC3)C2)n1` (centres undefined), for which the “Percent Effect” value is listed as -10.32%.

In the case of `O=C(OC1CCC1)c1ncccc1OCC(F)(F)F`, the “Percent Effect” value was -10.44%.

Take `CNC(=O)N1CCC2(CC1)CN(C(C)C)Cc1cc(F)ccc12.Cl`: the “Percent Effect” value was -6.692%.

On to `O=C1CSc2ccccc2N1CC(=O)N1CCCCC1c1nccs1` (centres undefined), for which the “Percent Effect” value is recorded as 2.391%.

For `COc1ccc(CN(Cc2cncn2C)CC2CCCO2)cc1OC.O=C(O)CC(O)(CC(=O)O)C(=O)O` (centres undefined), the “Percent Effect” value is recorded as -10.71%.

As for `COc1ccncc1NC(=O)C1(c2ccccc2)CC1`, the “Percent Effect” value was -4.467%.

(Values after ChEMBL document CHEMBL3988442, “University of Dundee, Small-Polar-MMV Screening Library” (2021).)
